High-throughput results from PubChem.
This is a sample that favours compounds with a hit; in the whole collection about 7.4% have one here.
ERK AVP inh – qHTS Assay for Inhibitors of the ERK Signaling Pathway using a Homogeneous Screening Assay; 0.99% of 72,000 active; Potency, µM (top dose mostly 57.5 µM), hits mostly inhibitors; HEK293-V1b, vasopressin-stimulated pERK AlphaScreen; further: nearly all actives have a fitted effect of over 55% in size
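Overnight-seeded V1b-HEK293 cells in 1% FBS got compound, then vasopressin (25 nM final, 5 min, 37C), then lysis buffer. AlphaScreen detection of phospho-ERK; activity normalized to basal and full-stimulation controls.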
TSHR agonist – qHTS Assay for Agonists of the Thyroid Stimulating Hormone Receptor; HEK293-CNG-TSHR cells (CNG channel as cAMP sensor), membrane potential dye, cAMP; Potency, µM (series often up to 57.1 µM), usual class: activators; 0.48% of 73,000 active; AID 926, 2007; active means well fitted activation curve with a large enough effect in the main read-out, with a control signal flat, not every such curve was filed as active; inconclusive means small, poorly fitted or top-dose-only effect, or a change in a side signal; inactive means no such curve, though single readings can be large or run the other way; reference of the percent scale not stated here;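 further: the control signal comes from parental cells without the receptor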
Target sequence (P16473 whole entry, looked up): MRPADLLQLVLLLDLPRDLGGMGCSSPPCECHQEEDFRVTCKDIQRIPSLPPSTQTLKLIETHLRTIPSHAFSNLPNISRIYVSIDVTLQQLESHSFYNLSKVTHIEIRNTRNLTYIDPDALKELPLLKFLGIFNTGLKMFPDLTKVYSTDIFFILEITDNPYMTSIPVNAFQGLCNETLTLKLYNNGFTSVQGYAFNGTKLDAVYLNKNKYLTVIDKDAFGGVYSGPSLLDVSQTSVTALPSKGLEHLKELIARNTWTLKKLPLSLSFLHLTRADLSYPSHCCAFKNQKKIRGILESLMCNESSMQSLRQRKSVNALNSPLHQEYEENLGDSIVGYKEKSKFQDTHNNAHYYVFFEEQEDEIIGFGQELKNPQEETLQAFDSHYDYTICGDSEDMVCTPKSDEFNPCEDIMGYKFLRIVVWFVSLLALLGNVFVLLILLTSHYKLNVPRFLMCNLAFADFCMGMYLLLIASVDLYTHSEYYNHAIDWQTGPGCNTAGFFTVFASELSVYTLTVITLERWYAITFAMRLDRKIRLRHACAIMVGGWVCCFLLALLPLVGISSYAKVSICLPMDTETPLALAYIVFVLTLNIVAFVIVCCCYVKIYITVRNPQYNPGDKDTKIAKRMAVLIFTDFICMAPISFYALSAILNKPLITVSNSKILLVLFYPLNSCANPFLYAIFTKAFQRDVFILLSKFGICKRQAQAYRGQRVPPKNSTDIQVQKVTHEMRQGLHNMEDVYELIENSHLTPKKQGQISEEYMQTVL
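HEK 293 cells stably expressing TSHR and a modified CNG channel, with CNG-only parental cells as counterscreen, were preloaded 60 min at room temperature with membrane potential dye containing 100 uM RO 20-1724. Compound exposure was 30 min, and depolarization was read as fluorescence at 590 nm.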
Tau fil binding – qHTS Assay for Tau Filament Binding | Microtubule-associated protein tau (Homo sapiens), P10636 | recombinant tau filaments, thioflavin S fluorescence, 15 h; filaments grown with octadecylsulfate alongside compound | Potency, µM (series often up to 57.1 µM) | 2% of 71,000 active;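 further: actives lower thioflavin S fluorescence by blocking filaments or displacing dye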
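Assay mix: 1 uM His-tagged tau, 30 uM sodium octadecylsulfate, thioflavine S dye in HEPES/NaCl/DTT buffer. Compound is added prior to the inducer. Fluorescence after 15 h at 37 C.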
CRE Fsk mod – Cell signaling CRE-BLA (Fsk stim) | CHO CRE-bla reporter (cAMP response element driving beta-lactamase), forskolin EC10, beta-lactamase ratio | Potency, µM (highest dose often 38.2 µM), most hits filed as activators | 2.5% of 71,000 active | AID 662, 2007; active means well fitted activation curve with a large enough effect in the signal ratio, with a control signal flat, not every such curve was filed as active; inconclusive means small, poorly fitted or top-dose-only effect, or effect the other way, or a change in a side signal; the % refers to the signal ratio
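Reporter-gene assay: CHO cells with beta-lactamase behind cAMP responsive elements, co-treated with compound and EC10 NKH 477 for 3 hours at 37 degrees Celsius. Activity came from the 460/530 nm CCF4 emission ratio.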
HEK293 cAMP ctrl – qHTS Assay for Agonists of the Thyroid Stimulating Hormone Receptor: Activators of Intracellular cAMP Concentrations in Parental HEK 293. parental HEK293 CNG cAMP sensor, membrane potential fluorescence. Potency, µM (series often up to 57.1 µM), actives largely listed as activators. 2.5% of 73,000 active. AID 938, 2007; further: nearly all actives have a fitted effect of over 55% in size
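Parental HEK 293 cells stably expressing a modified CNG channel (no TSHR) report cAMP rise as membrane depolarization. Membrane potential dye with 100 uM RO 20-1724 was loaded for 60 min at room temperature, then compound added for 30 min; fluorescence read at 590 nm.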
Large screens that a line does not name were inactive; ! = not confirmed by another sample. Unless noted, the call rests on the fitted dose curve; in most records, active means well fitted curve in the direction sought with a large enough effect; inconclusive means small, poorly fitted or top-dose-only effect, or another doubt; inactive means no such curve, though single readings can be large; an effect the other way counts as inactive or inconclusive.

O=[As](O)(O)c1ccc(N=Nc2ccc(O)cc2)cc1	Tau fil binding 3.16µM
CC1=NN(c2ccccc2)C(=O)[C@@H]1N=Nc1ccc([As](=O)(O)O)c(O)c1	Tau fil binding 3.16µM, CRE Fsk mod inconclusive
Cc1ccc2c(c1N)C(=O)c1ccccc1C2=O	ERK AVP inh inconclusive, TSHR agonist inconclusive, Tau fil binding 3.98µM, CRE Fsk mod inconclusive
O=C(c1ccccc1)c1cn(CC(=O)N2CCCC2)c2ccccc12	none
COCCCn1c(N)c(C(=O)NCCC(C)C)c2nc3ccccc3nc21	CRE Fsk mod inconclusive
CC(C)C(=O)c1cn(Cc2ccccc2C#N)c2ccccc12	TSHR agonist inconclusive, HEK293 cAMP ctrl 25.1µM
CC(C)CNCCc1ccccn1	none
O=C1N[C@@]2(CN3CCC2CC3)C(=O)N1CN(Cc1ccccc1)c1ccccc1	none
CCCCCCCCCCCCCC(=O)O[C@H]1[C@@H](C)[C@@]2(O)[C@@H](C=C(CO)C[C@]3(O)C(=O)C(C)=C[C@@H]23)C2C(C)(C)[C@]21OC(C)=O (stereo not given in full)	TSHR agonist inconclusive, HEK293 cAMP ctrl inconclusive
C[C@]1(C(=O)O)[C@@H]2CC[C@@H](O2)[C@@]1(C)C(=O)O	ERK AVP inh 7.94µM, CRE Fsk mod inconclusive
COc1cc2c(c(OC)c1OC)-c1ccc(O)c(=O)cc1[C@H](N)CC2	Tau fil binding inconclusive
O=C1c2ccccc2C(=O)c2ccccc21	none (no result: TSHR agonist, Tau fil binding, CRE Fsk mod, HEK293 cAMP ctrl)
CC(=O)c1c(O)n(C)c(=S)n(-c2ccccc2)c1=O	TSHR agonist inconclusive, HEK293 cAMP ctrl 1µM
COc1ccc(Cn2c(N)c(C(=O)NCc3ccco3)c3nc4ccccc4nc32)cc1	Tau fil binding 6.31µM, CRE Fsk mod inconclusive
NC(=O)CN1C[C@@H](O)CC1=O	none
c1coc(CNc2ncnc3nc[nH]c23)c1	TSHR agonist inconclusive, HEK293 cAMP ctrl 5.01µM!
c1ccc(N2CCCC3(CCNCC3)C2)nc1	TSHR agonist inconclusive, HEK293 cAMP ctrl 15.8µM
Oc1ccc2c3c1O[C@@H]1c4[nH]c5c(c4C[C@@]4(O)[C@@H](C2)N(CC2CC2)CC[C@]314)C[C@]1(O)[C@@H]2Cc3ccc(O)c4c3[C@@]1(CCN2CC1CC1)[C@H]5O4	TSHR agonist inconclusive, HEK293 cAMP ctrl inconclusive
Cc1cc(N=Nc2ccccc2C)ccc1N	ERK AVP inh inconclusive, TSHR agonist inconclusive, Tau fil binding 7.94µM
O=[As](O)(O)c1ccc(N=Nc2ccc([As](=O)(O)O)cc2)cc1	none
CN1CC[C@]2(C)c3cc(O)ccc3N(C)[C@@H]12	Tau fil binding 31.6µM!, CRE Fsk mod inconclusive
CCOC(=O)c1c(N)n(Cc2ccco2)c2nc3ccccc3nc12	TSHR agonist inconclusive, CRE Fsk mod inconclusive, HEK293 cAMP ctrl inconclusive
Nc1nc(N)c(N=Nc2ccc([As](=O)(O)O)c(O)c2)c(N)n1	none
O=C(O)[C@@H]1C[C@H]2C[C@@H](CP(=O)(O)O)CC[C@H]2CN1	Tau fil binding 31.6µM, CRE Fsk mod inconclusive
CNC[C@H](O)c1ccc(O)cc1	none
COCCOC(=O)c1c(N)n(Cc2ccccc2)c2nc3ccccc3nc12	TSHR agonist inconclusive, CRE Fsk mod 15.8µM, HEK293 cAMP ctrl 15.8µM
CCC1=C(C[C@H]2NCCc3cc(OC)c(OC)cc32)C[C@H]2c3ccccc3CCN2C1	TSHR agonist inconclusive, HEK293 cAMP ctrl inconclusive
C[C@@H]1[C@@H]2Cc3ccc(O)cc3[C@@]1(C)CCN2CC1CC1	none (no result: TSHR agonist)
Clc1cccc2ccccc12	none
CC(C)NC[C@H](O)c1ccc(N)c(C#N)c1	ERK AVP inh inconclusive, TSHR agonist inconclusive, Tau fil binding inconclusive, CRE Fsk mod inconclusive, HEK293 cAMP ctrl 0.005µM
COc1cc2c(c(OC)c1OC)-c1ccc(OC)c(=O)cc1[C@H](NC(C)=O)CC2	CRE Fsk mod 2.51µM
COC(=O)[C@@]1(Cc2ccccc2)[C@H]2c3cc(C(=O)N(C)C)n(C)c3C[C@H]2CN1C(=O)c1ccccc1	TSHR agonist inconclusive, HEK293 cAMP ctrl 25.1µM
COc1cc2c(cc1OC)[C@@]13CCN4C=C5CCO[C@H]6CC(=O)N2[C@@H]1[C@@H]6[C@H]5C[C@H]43	none
Nc1cccc2c(N)cccc12	TSHR agonist inconclusive, Tau fil binding 31.6µM
